Source: PubChem BioAssay (NCI)
Values joined by “and” are separate entries in the source; they are usually repeats but may differ in a detail not shown here. Identical values can stand only once. About 79,000 compounds went through this panel and 15% of them were active in at least one assay; those are over-represented in the sample as a whole. Some compounds were tested as several samples or in several runs, with calls that do not always agree. Active and inactive are the calls of the source. No stated cut-off is given here; in the data, active means growth inhibition above about 70%; inactive means the rest.

Key:
[1] = NCI Yeast Anticancer Drug Screen. Data for the rad50 strain (AID 155);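 further: 0% = growth of vehicle-only cultures of the same strain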; details: S. cerevisiae rad50 strain growth inhibition, stronger effect = higher value
Outline: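 Readout: growth inhibition relative to vehicle-treated cultures. Compound exposure was carried out in a genetically defined yeast strain deficient in DNA damage repair.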

[2] = NCI Yeast Anticancer Drug Screen. Data for the mec2-1 strain (AID 157); details: S. cerevisiae mec2-1 strain, stronger effect = higher value
Outline: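 Strain: mec2-1 (DNA repair/cell cycle alteration). Compound exposure, then growth measured; inhibition expressed relative to vehicle.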

[3] = NCI Yeast Anticancer Drug Screen. Data for the sgs1 mgt1 strain (AID 161);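 further: 0% = growth of cultures given vehicle only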; details: S. cerevisiae sgs1 mgt1 strain, stronger effect = higher value
Outline: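 Test agents were incubated with a DNA-repair-mutant yeast strain. Growth was then read and compared against vehicle-treated controls.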

[4] = NCI Yeast Anticancer Drug Screen. Data for the cln2 rad14 strain (AID 165);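 further: 0% = growth equal to vehicle treated cultures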; details: S. cerevisiae cln2 rad14 strain, stronger effect = higher value
Outline: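 Compounds are applied to the cln2 rad14 yeast strain, and growth is then compared with that of vehicle-treated cultures to give inhibition.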

[5] = NCI Yeast Anticancer Drug Screen. Data for the bub3 strain (AID 167); details: S. cerevisiae bub3 mutant strain, stronger effect = higher value
Outline: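 Readout: yeast growth inhibition, expressed relative to vehicle-only wells. The test organism is a mutant strain from a panel with lesions in DNA repair or checkpoint genes.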

[6] = NCI Yeast Anticancer Drug Screen. Data for the mlh1 rad18 strain (AID 175); details: S. cerevisiae mlh1 rad18 strain growth inhibition, stronger effect = higher value
Outline: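 Read-out is yeast growth inhibition, calculated against vehicle-only controls. The compound was applied to a strain engineered with DNA damage repair alterations.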

[7] = at 5.0 µM (retest, dose inferred, filed as 0.5)
[8] = at 50.0 µM (retest, dose inferred, filed as 5.0)

| SMILES | growth inhibition [1, 7] | growth inhibition [1, 8] | growth inhibition ([1]; at 50.0 µM) | growth inhibition [2, 7] | growth inhibition [2, 8] | growth inhibition ([2]; at 50.0 µM) | growth inhibition [3, 7] | growth inhibition [3, 8] | growth inhibition ([3]; at 50.0 µM) | growth inhibition [4, 7] | growth inhibition [4, 8] | growth inhibition ([4]; at 50.0 µM) | growth inhibition [5, 7] | growth inhibition [5, 8] | growth inhibition ([5]; at 50.0 µM) | growth inhibition [6, 7] | growth inhibition [6, 8] | growth inhibition ([6]; at 50.0 µM) |
| --- | --- | --- | --- | --- | --- | --- | --- | --- | --- | --- | --- | --- | --- | --- | --- | --- | --- | --- |
| COc1ccc(-c2c(C#N)c(-c3ccc(C)cc3)n(NS(=O)(=O)c3ccccc3)c(=O)c2C#N)cc1 | 94% (active) | 97% (active) | 40.5% (inactive) | 42% (inactive) | 94% (active) | 49.8% (inactive) | 41% (inactive) | 75% (active) | 50.8% (inactive) | 49% (inactive) | 58% (inactive) | 66% (inactive) | 47% (inactive) | 56% (inactive) | 39.6% (inactive) | 91% (active) | 95% (active) | 43% (inactive) |
| OCC1OC(n2cnc3c(=S)nc[nH]c32)C(O)C1O (configuration not stated) | -3% (inactive) | -13% (inactive) | -0.9% (inactive) and -2.3% (inactive) | -14% (inactive) | -14% (inactive) | 8.35% (inactive) and -13.8% (inactive) | 0% (inactive) | 5% (inactive) | 6.65% (inactive) and -21.8% (inactive) | 20% (inactive) | -7% (inactive) | 24.9% (inactive) and -27% (inactive) | 0% (inactive) | -3% (inactive) | 14.9% (inactive) and -16.9% (inactive) | -13% (inactive) | -14% (inactive) | 3.2% (inactive) and -1.15% (inactive) |
| CCCCCCCCCCSC(=N)N | -141% (inactive) and 19% (inactive) | 82% (active) and 91% (active) | 52.9% (inactive) and 95.7% (active) | -48% (inactive) and -3% (inactive) | 71% (active) and 86% (active) | 49.8% (inactive) and 89.2% (active) | -54% (inactive) and 22% (inactive) | 90% (active) and 95% (active) | 52.5% (inactive) and 96.5% (active) | -50% (inactive) and 8% (inactive) | 49% (inactive) and 62% (inactive) | 57.5% (inactive) and 57.2% (inactive) | -47% (inactive) and 22% (inactive) | 84% (active) and 92% (active) | 52.5% (inactive) and 94.3% (active) | -134% (inactive) and 1% (inactive) | 79% (active) and 90% (active) | 52% (inactive) and 92.1% (active) |
| CC(C)=CCC(O)C1=CC(=O)c2c(O)ccc(O)c2C1=O (configuration not stated) | 44% (inactive) | 59% (inactive) | 9.15% (inactive) and 87.9% (active) and 4.05% (inactive) | 46% (inactive) | 66% (inactive) | 15.9% (inactive) and 90.7% (active) and 54.8% (inactive) | 43% (inactive) | 92% (active) | 12.4% (inactive) and 91.5% (active) and 30.6% (inactive) | 59% (inactive) | 94% (active) | 16.1% (inactive) and 89.1% (active) and 33.1% (inactive) | 62% (inactive) | 87% (active) | 22.6% (inactive) and 88% (active) and 36.5% (inactive) | 43% (inactive) | 60% (inactive) | 26.6% (inactive) and 85.2% (active) and 9.65% (inactive) |
| CC(C)(c1ccc(O)cc1)c1ccc(O)cc1 | 5% (inactive) | 59% (inactive) and 83% (active) | 69.5% (inactive) and 77.6% (active) | 10% (inactive) and 3% (inactive) | 34% (inactive) and 51% (inactive) | 58.6% (inactive) and 81.8% (active) | -3% (inactive) and 4% (inactive) | 75% (active) and 51% (inactive) | 78.1% (active) and 64.6% (inactive) | 9% (inactive) and 16% (inactive) | 39% (inactive) and 78% (active) | 50.4% (inactive) and 71.2% (active) | 30% (inactive) and 5% (inactive) | 45% (inactive) and 64% (inactive) | 59.7% (inactive) and 81.1% (active) | 6% (inactive) and 4% (inactive) | 64% (inactive) and 68% (inactive) | 76.6% (active) and 87.7% (active) |
| CCc1nc(N)nc(N)c1-c1ccc(Cl)c(N=[N+]=[N-])c1 | 41% (inactive) | 40% (inactive) | 6.65% (inactive) and 71.2% (active) | 18% (inactive) | 21% (inactive) | -15.3% (inactive) and 65.5% (inactive) | 56% (inactive) | 54% (inactive) | -0.8% (inactive) and 61.6% (inactive) | 18% (inactive) | 28% (inactive) | -6.55% (inactive) and 62.5% (inactive) | 30% (inactive) | 26% (inactive) | 6.35% (inactive) and 54.5% (inactive) | 65% (inactive) | 62% (inactive) | -1.7% (inactive) and 27.7% (inactive) |
| CC(C)CCC[C@@H](C)[C@H]1CC[C@H]2[C@@H]3CC=C4N5CCCN=C5CC[C@]4(C)[C@H]3CC[C@]12C | 2% (inactive) | 98% (active) | 98% (active) | -20% (inactive) | 99% (active) | 98.7% (active) | -15% (inactive) | 89% (active) | 98.5% (active) | 0% (inactive) | 54% (inactive) | 98.2% (active) | 0% (inactive) | 97% (active) | 98.2% (active) | -8% (inactive) | 98% (active) | 97.9% (active) |
| CC12CCCCC1C/C(=N/NC(N)=O)CC2 (configuration not stated) | -135% (inactive) | -78% (inactive) | 8.9% (inactive) and 3.8% (inactive) | -52% (inactive) | -45% (inactive) | 13.1% (inactive) and 1.25% (inactive) | -64% (inactive) | -54% (inactive) | -5.85% (inactive) and -9.35% (inactive) | -58% (inactive) | -42% (inactive) | 41.9% (inactive) and -25.8% (inactive) | -62% (inactive) | -49% (inactive) | -4.1% (inactive) and -11.3% (inactive) | -123% (inactive) | -99% (inactive) | 14.5% (inactive) and 10.7% (inactive) |
| O=C1C(CN2CCOCC2)CCCC1CN1CCOCC1 (configuration not stated) | 0% (inactive) | 97% (active) | 12.2% (inactive) and 1.25% (inactive) | 4% (inactive) | 98% (active) | 35% (inactive) and 33.8% (inactive) | 2% (inactive) | 96% (active) | 10.8% (inactive) and 24.9% (inactive) | 3% (inactive) | 97% (active) | 19.1% (inactive) and -27.2% (inactive) | 0% (inactive) | 95% (active) | 1.05% (inactive) and 69.5% (inactive) | 3% (inactive) | 97% (active) | 26.8% (inactive) and 9.15% (inactive) |
| NS(=O)(=O)c1ccc(Nc2c3ccccc3nc3c(C(=O)N4CCN(CCO)CC4)cccc23)cc1 | 61% (inactive) | 61% (inactive) | 38.6% (inactive) | 39% (inactive) | 39% (inactive) | 40.7% (inactive) | 60% (inactive) | 60% (inactive) | 24.4% (inactive) | 25% (inactive) | 25% (inactive) | 29.9% (inactive) | 32% (inactive) | 32% (inactive) | 23.9% (inactive) | 30% (inactive) | 30% (inactive) | 79.8% (active) |
| CC1(c2ccccc2)c2ccccc2N(c2ccccc2)C(=O)C1O (configuration not stated) | 98% (active) | 100% (active) | -2.35% (inactive) and 99.5% (active) | 98% (active) | 100% (active) | 7.75% (inactive) and 99.7% (active) | 97% (active) | 99% (active) | 8.35% (inactive) and 99.6% (active) | 96% (active) | 99% (active) | 1.8% (inactive) and 99.2% (active) | 97% (active) | 99% (active) | -0.35% (inactive) and 99.7% (active) | 98% (active) | 99% (active) | 10.2% (inactive) and 99.4% (active) |
| CCOC(=O)C(Cc1ccccc1[N+](=O)[O-])C(=O)OCC | -5% (inactive) | -33% (inactive) | 5.4% (inactive) | -27% (inactive) | -5% (inactive) | -3.7% (inactive) | -21% (inactive) | 3% (inactive) | 28.6% (inactive) | 17% (inactive) | 10% (inactive) | 7.75% (inactive) | 30% (inactive) | 3% (inactive) | 44.6% (inactive) | 0% (inactive) | -22% (inactive) | 20.5% (inactive) |
| COc1ccc(N/N=C(\CCN(C)C)c2ccccc2)cc1 | 7% (inactive) | 51% (inactive) | 80.7% (active) | -2% (inactive) | 40% (inactive) | 3.7% (inactive) | 16% (inactive) | 61% (inactive) | 56.9% (inactive) | 6% (inactive) | 32% (inactive) | 57.9% (inactive) | -6% (inactive) | 78% (active) | 49.2% (inactive) | 12% (inactive) | 78% (active) | 94.8% (active) |
| Oc1ccc2ccccc2c1Cc1c(O)ccc2ccccc12 | -1% (inactive) | 86% (active) | 33% (inactive) and 99.2% (active) | 11% (inactive) | 96% (active) | 29.8% (inactive) and 22.7% (inactive) | 7% (inactive) | 53% (inactive) | 44.1% (inactive) and 99.5% (active) | -25% (inactive) | 95% (active) | 21.6% (inactive) and 97.8% (active) | -6% (inactive) | 95% (active) | 16.2% (inactive) and 48.6% (inactive) | -8% (inactive) | 89% (active) | 16.4% (inactive) and 99.3% (active) |
